Reference: ChEMBL document CHEMBL3988442, “University of Dundee, Small-Polar-MMV Screening Library” (2021)

Tests used:
[1] = target: T1, Aspartate--tRNA(Asp/Asn) ligase (Mycobacterium tuberculosis (strain ATCC 25618 / H37Rv)) (UniProt P9WFW3); test: Assay for Asp RNA synthetase-1 from Mycobacterium tuberculosis; assay type: functional; parameters: scale not given: direction of the effect not stated beside the values; details: 30 µM; further: in the data most compounds retested in dose-response had high values
T1 sequence (whole entry): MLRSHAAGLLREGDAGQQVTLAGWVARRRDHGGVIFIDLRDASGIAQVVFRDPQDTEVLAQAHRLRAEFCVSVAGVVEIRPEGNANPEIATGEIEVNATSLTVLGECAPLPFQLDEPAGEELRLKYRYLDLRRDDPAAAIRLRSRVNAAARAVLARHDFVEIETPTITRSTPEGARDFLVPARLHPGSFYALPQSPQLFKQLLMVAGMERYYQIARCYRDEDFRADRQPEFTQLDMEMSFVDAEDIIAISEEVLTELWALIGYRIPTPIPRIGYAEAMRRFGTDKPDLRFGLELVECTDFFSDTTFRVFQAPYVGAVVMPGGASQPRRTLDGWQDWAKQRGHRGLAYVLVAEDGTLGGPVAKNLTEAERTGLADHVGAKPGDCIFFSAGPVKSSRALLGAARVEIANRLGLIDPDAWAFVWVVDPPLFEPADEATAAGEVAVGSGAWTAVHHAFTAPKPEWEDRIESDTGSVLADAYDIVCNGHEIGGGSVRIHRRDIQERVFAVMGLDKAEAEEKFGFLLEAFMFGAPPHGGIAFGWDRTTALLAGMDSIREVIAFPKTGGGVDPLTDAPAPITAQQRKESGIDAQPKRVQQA

[2] = target: Shiga toxin 2 (Escherichia coli O157:H7) (UniProt P09385+P09386); test: E. coli 0.157:H7 Shiga Toxin SOP - stx2 screening assay; assay type: functional; parameters: scale not given: direction of the effect not stated beside the values; details: 30 µM

Row | SMILES | Percent Effect [1] [%] | Percent Effect [2] [%]
1 | O=C(NC(CO)CO)c1coc(COc2cccc(F)c2)n1 | -1.14 | -3.72
2 | Cc1ccc(NC(=O)N2CCOC(C)C2)cc1Cl (stereo unspecified) | 0.866 | 1.77
3 | CC(C)(C)C(=O)N1CCC2(COCc3cnc(N4CCOCC4)nc32)C1 (stereo unspecified) | 3.22 | -15.4
4 | O=C(c1nc(COc2ccc3c(c2)OCO3)no1)N1CCCC1 | 6.21 | -63.7
5 | Cc1nc(C2CCCN2C(=O)c2cc3c(s2)CCCC3)no1 (stereo unspecified) | -1.23 | 23.4
6 | CCC(=O)Nc1nnc(CCOc2cccc(OC)c2)s1 | -4.27 | 5.93
7 | COc1ncc(C2(O)CCN(Cc3ccccc3O)CC2)c(OC)n1 | -1.78 | -22.9
8 | CC(C)c1nnc2n1CC(CNCc1ccncc1)CC2 (stereo unspecified) | -2.34 | -14.7
9 | Cc1noc(C)c1CNC(=O)N1CCN(Cc2cscn2)CC1 | 0.233 | 1.78
10 | Cc1cc(-c2cnc(N3CCCC(C)C3)nc2-c2cccnc2C)on1 (stereo unspecified) | 7.13 | -30.1
11 | Cc1cc(F)ccc1CNCCn1cccn1 | -3.06 | 13
12 | COc1cc2cc(C(=O)O)n(C)c2c(OC)c1OC | -3.95 | 1.12
13 | CC(C)CCOCCNC(=O)Nc1cc(C(F)(F)F)c[nH]c1=O | 1.4 | 5.72
14 | COCCOc1ncccc1CNCc1c(C)nn(C)c1N(C)C | -5.91 | 7.43
15 | Cc1ccc(CC(=O)N2CCOC(c3nc(C)n[nH]3)C2)cn1 (stereo unspecified) | 1.92 | 0.301
16 | COc1c(CNC2CCN(C(C)(C)C)CC2)c(C(C)C)nn1C | -0.618 | 30.9
17 | Cc1ccc2c(n1)N(CCN(C)C)CCN(C(=O)c1ccc[nH]1)C2 | 8.78 | -14.6
18 | COCCN1C[C@@H]2CCCO[C@@H]2[C@H](N(C)Cc2ccco2)C1 | 0.0735 | -6.84
19 | CCn1cc(CN2CCc3nc(N4CCOCC4)nc(O)c3CC2)cn1 | -1.83 | -19.4
20 | CS(=O)(=O)NC[C@]12COC[C@H]1CN(CC1CCCC1)C2 | 0.107 | 6.37
21 | Cc1ccc([C@@H]2CN(C(=O)c3ccc[nH]3)C[C@H]2NC(=O)C2CC2)cc1 | -1.93 | 3.8
22 | CC(=O)N1CCC(C(=O)c2cc(C)cnc2N)CC1 | 0.75 | -6.78
23 | Cc1cc(NCc2cc3n(n2)CCCN(S(C)(=O)=O)C3)ncn1 | -7.29 | 25.2
24 | Cc1cc(CN(C)Cc2cc3c(cc2OC(F)F)OCO3)on1 | 4.16 | 19.4
25 | COCc1cccc(NC(C)C(=O)N(C)Cc2ccccc2)c1 (stereo unspecified) | -0.212 | -8.1

Row | SMILES | Percent Effect [1] [%] | Percent Effect [2] [%]
26 | CC(=O)N1CCCC1c1cccc(Cc2ccccc2F)n1 (stereo unspecified) | -0.134 | 4.04
27 | CC(=O)N1CCCC1c1nccnc1Nc1cccc(C)n1 (stereo unspecified) | 1.07 | -5.74
28 | CN(C)Cc1cc(=O)n2c(n1)CN(C(=O)Cc1ccsc1)CCC2 | -1.04 | -17
29 | CN(Cc1ccc(Cl)c(Cl)c1)C(=O)CNC(N)=O | 0.719 | 10.2
30 | CCS(=O)(=O)N1CCC2(CCC2NC(=O)c2ccn(C)c2)CC1 (stereo unspecified) | 1.6 | 9
31 | Cc1ccc(N2CCC3(CCN(C(N)=O)CC3)CC2)nn1 | 2.03 | -2.18
32 | CCN(CC1CCOC1)C(=O)c1ccccc1NS(=O)(=O)CC (stereo unspecified) | -4.47 | 33.3
33 | CN(C)CC1CN(CCOc2cccc(C#N)c2)CCO1 (stereo unspecified) | -0.815 | 15.6
34 | Cc1nn(C)c(Cl)c1C1CCCN1CC(=O)NCc1ccccn1 (stereo unspecified) | -2.78 | -10.8
35 | CC(Cn1cncn1)NCc1nncn1C1CCCCC1 (stereo unspecified) | -4.88 | 2.43
36 | CC(=O)NC(C)c1ccc(OCC2CC2)c(F)c1 (stereo unspecified) | 0.15 | 4.12
37 | CC(C)c1nc2n(n1)CC(NCc1ncc(-c3ccccc3)o1)CC2 (stereo unspecified) | -5.88 | -9.35
38 | CCN(CC)C(=O)Cn1ccc2cc(NC(=O)C3CC3)ccc21 | -1.5 | -4.48
39 | Cc1nnc(N2CCOC(Cn3cccn3)C2)c(C#N)c1C (stereo unspecified) | 3.88 | 19.5
40 | CN(Cc1nc(N)c2ccccc2n1)CC1CCCN1c1cccnn1 (stereo unspecified) | 4.61 | 24.7
41 | O=C(CCc1ccc(Cl)s1)N1CCCC(n2cncn2)C1 (stereo unspecified) | 2.08 | 5.05
42 | N#CCCN(C(=O)CN1CCCC1c1ccsc1)c1ccccc1F (stereo unspecified) | -3.67 | 4.76
43 | COc1ccccc1C(=O)N1Cc2cc(C)ccc2OCC1CN(C)C (stereo unspecified) | 1.89 | -7.43
44 | Cc1ccc2oc(CNC(C)c3nnc4n3CCCC4)cc2c1 (stereo unspecified) | -1.73 | -34.3
45 | c1cc(CNCC2OCCc3cn(CC4CCOCC4)nc32)ccn1 (stereo unspecified) | 4.2 | -5.21
46 | COCC1CC2(CCN(C(=O)c3cccn3C)CC2)CN1C(C)C (stereo unspecified) | -3.53 | -6.37
47 | O=C(NCc1cccnc1)C1CC(=O)N(CC2CC2)C1 (stereo unspecified) | -3.29 | -8.28
48 | Cc1cnn(C2CCCN(C(=O)c3ccn(C)c(=O)c3)C2)c1 (stereo unspecified) | -2.74 | 22
49 | O=C(NCc1cc[nH]n1)NCC(c1ccccc1Cl)N1CCCC1 (stereo unspecified) | 5.68 | 4.8
50 | Cn1cnnc1C1CCCN(C(=O)c2n[nH]c3ccccc23)C1 (stereo unspecified) | -3.14 | -4.11

Row | SMILES | Percent Effect [1] [%] | Percent Effect [2] [%]
51 | CCC(C)NC(=O)Cc1c(C)nc2c(c1C)c(=O)[nH]n2C (stereo unspecified) | 5.44 | -28.6
52 | Cc1ccc(N2CCCC(NCC(=O)Nc3cc(C)no3)C2)nn1 (stereo unspecified) | -0.917 | -55.3
53 | CCn1cc(C(=O)NCc2csc(Br)c2)cn1 | -3.16 | 6.72
54 | CCn1cc(CN2CCCC(CO)(CCc3ccccc3)C2)c(C)n1 (stereo unspecified) | 0.494 | -5.78
55 | COCc1cc(O)nc(C2CCCN(Cc3cc(OC)ccc3F)C2)n1 (stereo unspecified) | 1.71 | 17.7
56 | Cc1ccc(Nc2nccc(C3CCCN(CC(=O)N(C)C)C3)n2)nc1 (stereo unspecified) | -2.93 | -28.3
57 | COc1cnc(C2(O)CCN(C(=O)c3ccncc3)CC2)c(OC)n1 | -2.63 | -1.51
58 | Cc1ccccc1CC1(CO)CCCN(c2ncccc2C#N)C1 (stereo unspecified) | 3.07 | -4.79
59 | Cc1ccc(S(=O)(=O)N2C[C@H]3C[C@H](NC(=O)c4ccn(C)n4)[C@H]3C2)cc1 | 1.35 | -2.81
60 | CC(NC(=O)c1cc(-c2cccc(Cl)c2)no1)C(=O)N1CCCC1 (stereo unspecified) | 0.15 | -14.8
61 | CS(=O)(=O)NC1CCCN(C(=O)NCc2cc[nH]n2)C1 (stereo unspecified) | -0.0288 | 2.05
62 | CC(C)NC(=O)N1CCC2(COCc3cnc(-c4cccnc4)nc32)C1 (stereo unspecified) | -2.8 | 2.56
63 | Cn1cnc2c1C(COCC1CCOCC1)CN(C(=O)c1ccoc1)C2 (stereo unspecified) | 2.22 | -11.7
64 | c1ccc(CN2CCCC2Cn2cncn2)nc1 (stereo unspecified) | 3.85 | -7.85
65 | CCc1c(C(=O)N2CCN(c3ncccn3)CC2)cnn1C(C)(C)C | 3.62 | 30.7
66 | CCn1nc(C(C)C)cc1C(=O)NCCCOC | -1.73 | 3.47
67 | N#CC1(C(=O)Nc2ccc(OC(F)F)cc2)CCCC1 | 3.4 | -2.03
68 | COc1ccc2cc(C(=O)N3CCCCC3Cn3cccn3)[nH]c2c1 (stereo unspecified) | -2.15 | 16.3
69 | CCC(O)CN1CCN(C(=O)c2cccn2Cc2cccs2)CC1 (stereo unspecified) | 0.685 | 9.26
70 | C[S+]([O-])c1nncn1CC(=O)c1ccc(Cl)c(Cl)c1 (stereo unspecified) | 1.03 | -25.1
71 | COC1CCCN(Cc2nc(Cc3ccccc3F)no2)C1 (stereo unspecified) | -7.18 | 6.38
72 | Cc1nn(C)c(C)c1CC(=O)N1CCCC(n2cccn2)C1 (stereo unspecified) | -4.75 | 20.6
73 | Cc1cc(C)n(CC(=O)NC(Cc2ccsc2)c2ccccn2)c(=O)n1 (stereo unspecified) | -2.19 | -15.3
